Most compounds without a hit are left out; they make up all but 5.8% or so of the library.
KB-V1 MDR tox: qHTS assay for MDR1-selective chemotherapeutics: Primary screen using the drug-selected MDR subline cells KB-V1. KB-V1 MDR cells viability, CellTiter-Glo, 72 h. Potency, µM (titrated, usually from 46.1 µM), actives largely listed as cytotoxic. actives 3.4% (n = 400,000); also: nearly all actives have a fitted effect of over 60% in size
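KB-V1 MDR subline cells in DMEM (phenol-red free, 10% FBS) exposed to compounds in qHTS concentration series for 72 h at 37 degrees C. Viability read by CellTiter-Glo luminescence; concentration-effect curves fitted after normalization and correction.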
SW480 rerep: A quantitative high throughput screen for small molecules that induce DNA re-replication in SW480 colon adenocarcinoma cells; SW480 DNA re-replication, Hoechst DNA content imaging, 48 h; Potency, µM (doses to about 46.1 µM), most hits filed as activators; actives 1.8% (n = 340,000); AID 624297, 2012; also: nearly all actives have a fitted effect of over 55% in size
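Per well, 250 cells were exposed to pinned compound for 48 hr. Nuclear DNA was visualised with Hoechst (40 min, 37 C) and total object intensity recorded by fluorescence scanning.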
MCF10A rereplic: A quantitative high throughput screen for small molecules that induce DNA re-replication in MCF 10a normal breast cells | Potency, µM (highest dose often 46.1 µM), hits mostly activators | actives 2.9% (n = 350,000) | AID 624296, 2012 | MCF 10A DNA re-replication, Hoechst nuclear intensity, 48 h; also: nearly all actives have a fitted effect of over 50% in size
KB-3-1 cytotox: qHTS assay for MDR1-selective chemotherapeutics: Primary screen using the parental adenocarcinoma cell KB-3-1. KB-3-1 viability, CellTiter-Glo ATP luminescence, 72 h. Potency, µM (titrated, usually from 46.1 µM), hits mostly cytotoxic. actives 1.4% (n = 400,000); also: nearly all actives have a fitted effect of over 60% in size
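Cytotoxicity measured as CellTiter-Glo luminescence after 72 h at 37 C. Compound titrations were pinned onto drug-naive KB-3-1 parental adenocarcinoma cells grown in DMEM with 10% FBS, and normalized data fitted to concentration-response curves.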
PINK1 modulator: A Quantitative High throughput Screen to Identify Chemical Modulators of PINK1 Expression | PINK1 immunofluorescence, high-content cytometry, 24 h | Potency, µM (titrated, usually from 76.6 µM), usual class: activators | actives 0.2% (n = 410,000) | AID 624263, 2012; active = well fitted activation curve with a large enough effect; inconclusive = small, poorly fitted or top-dose-only effect; cell line not stated here; also: nearly all actives have a fitted effect of over 65% in size
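Stable cell line treated 24 h with compounds at 5 concentrations (CCCP controls), then fixed and immunostained for PINK1 plus nuclear and cell stains; PINK1 immunofluorescence quantified by laser-scanning microplate cytometry.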
12-LOX inh: Primary qHTS assay for inhibitors of human arachidonate 12S-lipoxygenase (ALOX12): Round 2; Polyunsaturated fatty acid lipoxygenase ALOX12 (Homo sapiens), P18054; purified 12hLO, xylenol orange hydroperoxide absorbance; Potency, µM (doses to about 108 µM), usual class: inhibitors; actives 1.1% (n = 580,000); AID 1671190, 2021
Target sequence (P18054 whole entry, looked up): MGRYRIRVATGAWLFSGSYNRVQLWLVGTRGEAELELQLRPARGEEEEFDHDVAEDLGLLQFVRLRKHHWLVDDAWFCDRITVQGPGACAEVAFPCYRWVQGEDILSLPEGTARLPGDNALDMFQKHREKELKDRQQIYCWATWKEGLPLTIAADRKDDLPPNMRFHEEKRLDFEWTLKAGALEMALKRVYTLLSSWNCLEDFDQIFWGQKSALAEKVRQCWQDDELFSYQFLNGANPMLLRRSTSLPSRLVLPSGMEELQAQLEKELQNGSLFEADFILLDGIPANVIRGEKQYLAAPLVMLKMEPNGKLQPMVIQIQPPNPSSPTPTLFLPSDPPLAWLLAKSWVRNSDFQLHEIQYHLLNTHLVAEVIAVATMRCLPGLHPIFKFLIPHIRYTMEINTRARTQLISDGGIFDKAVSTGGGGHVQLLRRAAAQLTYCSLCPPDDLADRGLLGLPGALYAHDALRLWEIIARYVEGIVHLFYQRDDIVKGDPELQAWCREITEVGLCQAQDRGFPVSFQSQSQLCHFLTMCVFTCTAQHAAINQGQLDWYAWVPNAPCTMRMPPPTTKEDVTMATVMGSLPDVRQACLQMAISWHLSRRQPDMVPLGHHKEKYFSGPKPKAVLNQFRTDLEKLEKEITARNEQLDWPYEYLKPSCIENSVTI
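Purified human 12hLO at 150 nM in 25 mM Hepes, 0.01% Triton X-100, pH 7.0, preincubated 15 min at room temperature with compound. Reaction started with 40 uM arachidonic acid, 30 min at room temperature. Hydroperoxide measured by Fe-xylenol orange, 573/405 nm absorbance ratio.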
Hits are given with their value; - = inactive; ? = inconclusive; . = no result given; ! = not confirmed by another sample; [ ] = another dose, or the depositor's remark. Unless noted, calls follow the shape of the dose curve; as a rule, active = well fitted curve in the direction sought with a large enough effect; inconclusive = small, poorly fitted or top-dose-only effect, or another doubt; inactive = no such curve, though single readings can be large; an effect the other way counts as inactive or inconclusive.

SMILES | KB-V1 MDR tox | SW480 rerep | MCF10A rereplic | KB-3-1 cytotox | PINK1 modulator | 12-LOX inh
Fc1ccc(-c2cnc(COc3ccc(-c4nnco4)cc3)o2)cc1 | . | . | . | . | . | -
O=C(NCC(O)COc1ccc(C(F)(F)F)cc1)C1CCCC1 (centres undefined) | . | . | . | . | . | -
O=Cc1cc(Cl)c(O)c(Cl)c1 | . | . | . | . | . | -
COc1cc(NC(=O)c2ccccc2Cl)c2ncccc2c1 | ? | ? | 4.6µM | ? | - | -
CCOC(=O)c1cc2c(=O)n3cccc(C)c3nc2n(CCOC)c1=NC(C)=O | ? | 5.8µM | 3.7µM | - | - | -
O=C(Nc1cccc(Cl)c1Cl)C1CC(=O)N(c2ccc(Br)cc2)C1 (centres undefined) | - | - | 5.8µM | - | ? | -
COc1cc2ccnc(Cc3cccc(OC)c3OC)c2cc1OC | 2.06µM | - | ? | 7.31µM | - | -
C=CCNC(=S)Nc1ccccc1Cl | . | . | . | . | . | -
O=C(O)/C(=C\c1ccc(Br)cc1)Sc1nc2ccccc2s1 | . | . | . | . | . | 8.91µM
CCn1c(SC(C)C(=O)Nc2cccc(F)c2)nc2ccccc2c1=O (centres undefined) | . | . | . | . | . | -
O=C(CCCc1nc2ccccc2s1)NCc1ccc(F)cc1 | - | - | - | - | - | -
COc1ccc2nc3ccccc3nc2c1NC(=O)c1ccc(Cl)cc1 | - | - | - | - | ? | -
O=C1N(c2ccccc2C(F)(F)F)O[C@]1(c1ccccc1)C1CCCCC1 | - | 13µM | 18µM | - | - | -
CN=c1scc(-c2ccccc2)n1/N=C/c1ccsc1 | . | . | . | . | . | -
Cc1ccc(NS(=O)(=O)c2c[nH]c3ccc([N+](=O)[O-])cc23)cc1 | . | . | . | . | . | -
CCOC(=O)/C=c1\s/c(=C\c2c(OCC)ccc3ccccc23)c(=O)n1CC(=O)NCC1CCCO1 (centres undefined) | ? | - | ? | ? | - | -
CCOC(=O)C1CCN(c2cc(C)nc3cc(-c4cccc(F)c4)nn23)CC1 | - | ? | 4.1µM | - | ? | -
O=C(c1ccc([N+](=O)[O-])o1)N1CCN(c2nc3c(F)cc(F)cc3s2)CC1 | ? | ? | ? | - | - | -
COc1cccc2sc3cc(NCCCN4CCOCC4)ccc3c(=O)c12 | - | - | 18.4µM | - | - | -
O=C(CCN1C(=O)/C(=C/c2ccccc2Cl)SC1=S)NCCCN1CCOCC1 | - | ? | - | 15µM | - | -
Cc1ccc(Cn2nc(C)c(NC(=O)CSc3nc4c(c(C(F)(F)F)n3)CCc3ccccc3-4)c2C)cc1 | 4.11µM | - | ? | ? | - | -
Fc1ccccc1NC(=S)Nc1ccc(Br)cc1 | ? | - | - | - | ? | -
O=C(NC1CC1)c1ccccc1OCC1CCCN(Cc2cccc3[nH]ccc23)C1 (centres undefined) | . | . | . | . | . | -
CN(Cc1cc(Cl)cc(Cl)c1)[C@H]1C[C@H]2c3[nH]c4ccccc4c3CCN2C(=O)[C@H]1CO | - | . | . | ? | 45µM | ?
COc1ccc(Cl)cc1NC(=O)CN1c2ccccc2CC1C (centres undefined) | 14.6µM | - | - | ? | - | -
COc1ccc(NC(=O)CSc2nnc(COc3ccc(C)cc3)n2Cc2ccco2)c(OC)c1 | . | . | . | . | . | -
OC1(c2csc(CN3CCN(c4ccccn4)CC3)n2)CCN(Cc2ccc(F)cc2)CC1 | . | . | . | . | . | -
CN(C)CCN1C(=O)C(O)=C(C(=O)c2cc3ccccc3o2)C1c1ccc(OCc2ccccc2)cc1 (centres undefined) | . | . | . | . | . | 25.1µM
O=C(NC1CCCCC1)C(c1cccnc1)N(C(=O)CCl)c1cccc(Cl)c1 (centres undefined) | 21µM | 4.1µM | 13µM | 23µM | - | ?
Cc1cc2ccccc2n1CC(=O)N1CCN(CC(=O)NC2CC2)CC1 | . | . | . | . | . | -

High-throughput results from PubChem.
